# Targets with a hit are over-represented here; the source holds about 7,900 in all. About 0.6% of all pairs of compound and target were hits.
# Compound: NCC(=O)Nc1ccc(-n2nc(C(F)(F)F)cc2-c2ccc3c(ccc4ccccc43)c2)cc1
# Assay: log2 fold change, soluble protein after heating vs DMSO (PISA); higher = thermal stabilisation; K562 cells, 10 uM, 30 min; active = over 0.2 and 3.5 SD of the protein, either way, in both replicates (recomputed)
# How it was run: (§1)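 Soluble protein was defined as the supernatant after 21,000xg for 90 min. It came from K562 cells at 2×10^6 cells/mL given 10 μM compound for 30 min, heated in aliquots for 3 min across 48°C-58°C, pooled, and extracted in PBS with 0.5% NP-40 at 4°C, and was quantified by TMTpro 16plex LC-MS/MS with equalised channel sums. Thermal stability against control samples, from duplicates, is reported as log2 fold change.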
# Sequence of UniProt Q9UBV8 (Q9UBV8 whole entry, looked up): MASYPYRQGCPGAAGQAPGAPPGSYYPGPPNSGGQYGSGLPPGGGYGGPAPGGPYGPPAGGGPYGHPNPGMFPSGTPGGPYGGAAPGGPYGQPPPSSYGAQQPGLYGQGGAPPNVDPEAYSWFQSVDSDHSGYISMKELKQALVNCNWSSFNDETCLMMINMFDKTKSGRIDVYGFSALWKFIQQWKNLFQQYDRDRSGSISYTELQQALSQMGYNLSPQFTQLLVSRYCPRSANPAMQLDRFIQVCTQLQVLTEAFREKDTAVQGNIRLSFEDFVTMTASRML
# Sequence of UniProt O43924 (O43924 whole entry, looked up): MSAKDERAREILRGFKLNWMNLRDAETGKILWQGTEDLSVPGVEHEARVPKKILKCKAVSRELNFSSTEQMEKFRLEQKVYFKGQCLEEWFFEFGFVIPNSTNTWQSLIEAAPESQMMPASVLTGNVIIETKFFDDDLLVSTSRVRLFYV
# Sequence of UniProt Q99541 (Q99541 whole entry, looked up): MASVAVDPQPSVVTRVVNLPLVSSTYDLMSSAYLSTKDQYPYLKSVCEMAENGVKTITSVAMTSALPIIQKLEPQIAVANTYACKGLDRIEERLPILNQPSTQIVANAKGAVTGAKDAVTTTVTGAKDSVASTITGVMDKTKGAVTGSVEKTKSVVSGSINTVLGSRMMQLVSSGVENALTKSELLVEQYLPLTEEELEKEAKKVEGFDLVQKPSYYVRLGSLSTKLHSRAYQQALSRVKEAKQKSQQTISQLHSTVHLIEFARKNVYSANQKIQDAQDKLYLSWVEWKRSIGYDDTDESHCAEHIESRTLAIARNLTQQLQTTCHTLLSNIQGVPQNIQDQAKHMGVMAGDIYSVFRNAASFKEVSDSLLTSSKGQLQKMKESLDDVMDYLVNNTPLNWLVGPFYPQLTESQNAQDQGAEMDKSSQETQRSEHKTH
# Sequence of UniProt Q6L8Q7 (Q6L8Q7 whole entry, looked up): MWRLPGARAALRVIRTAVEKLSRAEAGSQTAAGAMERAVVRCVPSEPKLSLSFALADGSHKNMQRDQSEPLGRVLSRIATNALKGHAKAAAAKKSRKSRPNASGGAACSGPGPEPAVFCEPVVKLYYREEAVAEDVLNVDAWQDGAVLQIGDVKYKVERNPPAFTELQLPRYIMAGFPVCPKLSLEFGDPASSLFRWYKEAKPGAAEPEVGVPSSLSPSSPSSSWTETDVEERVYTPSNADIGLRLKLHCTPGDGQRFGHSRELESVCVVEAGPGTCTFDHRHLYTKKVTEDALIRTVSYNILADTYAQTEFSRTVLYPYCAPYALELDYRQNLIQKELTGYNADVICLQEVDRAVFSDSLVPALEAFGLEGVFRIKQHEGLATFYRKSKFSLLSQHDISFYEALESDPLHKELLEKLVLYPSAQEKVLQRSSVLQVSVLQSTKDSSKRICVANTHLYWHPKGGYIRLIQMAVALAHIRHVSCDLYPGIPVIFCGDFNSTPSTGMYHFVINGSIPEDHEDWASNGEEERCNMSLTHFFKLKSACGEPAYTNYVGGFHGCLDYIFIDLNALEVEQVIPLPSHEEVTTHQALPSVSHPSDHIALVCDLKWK
# Sequence of UniProt Q6EEV4 (Q6EEV4 whole entry, looked up): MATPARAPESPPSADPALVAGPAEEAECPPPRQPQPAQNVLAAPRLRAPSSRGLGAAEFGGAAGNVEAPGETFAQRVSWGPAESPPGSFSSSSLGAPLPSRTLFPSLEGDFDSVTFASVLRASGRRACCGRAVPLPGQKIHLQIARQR
# Sequence of UniProt O94806 (O94806 whole entry, looked up): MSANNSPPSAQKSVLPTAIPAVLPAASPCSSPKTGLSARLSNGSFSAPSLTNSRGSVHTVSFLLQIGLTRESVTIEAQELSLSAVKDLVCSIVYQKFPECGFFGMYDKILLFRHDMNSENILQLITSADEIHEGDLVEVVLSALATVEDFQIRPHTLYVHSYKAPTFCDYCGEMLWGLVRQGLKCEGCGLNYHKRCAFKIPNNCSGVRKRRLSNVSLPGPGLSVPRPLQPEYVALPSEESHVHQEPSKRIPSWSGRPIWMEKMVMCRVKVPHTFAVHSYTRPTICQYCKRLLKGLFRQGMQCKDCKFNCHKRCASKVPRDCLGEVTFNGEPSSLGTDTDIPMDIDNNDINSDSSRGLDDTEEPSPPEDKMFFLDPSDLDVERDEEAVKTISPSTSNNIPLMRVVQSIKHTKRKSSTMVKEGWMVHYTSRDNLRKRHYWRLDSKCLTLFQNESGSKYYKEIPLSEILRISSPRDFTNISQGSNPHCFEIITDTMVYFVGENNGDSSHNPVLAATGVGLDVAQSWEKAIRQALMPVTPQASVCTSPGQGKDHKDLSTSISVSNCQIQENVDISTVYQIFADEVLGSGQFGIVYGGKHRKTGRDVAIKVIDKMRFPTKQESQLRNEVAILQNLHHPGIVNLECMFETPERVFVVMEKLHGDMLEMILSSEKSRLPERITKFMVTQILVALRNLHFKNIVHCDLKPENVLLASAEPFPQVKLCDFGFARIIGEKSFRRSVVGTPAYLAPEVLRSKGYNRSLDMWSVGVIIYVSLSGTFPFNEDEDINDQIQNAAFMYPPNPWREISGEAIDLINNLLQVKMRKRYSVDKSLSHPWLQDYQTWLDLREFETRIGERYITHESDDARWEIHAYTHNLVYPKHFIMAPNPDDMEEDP
# Sequence of UniProt O96011 (O96011 whole entry, looked up, change not shown): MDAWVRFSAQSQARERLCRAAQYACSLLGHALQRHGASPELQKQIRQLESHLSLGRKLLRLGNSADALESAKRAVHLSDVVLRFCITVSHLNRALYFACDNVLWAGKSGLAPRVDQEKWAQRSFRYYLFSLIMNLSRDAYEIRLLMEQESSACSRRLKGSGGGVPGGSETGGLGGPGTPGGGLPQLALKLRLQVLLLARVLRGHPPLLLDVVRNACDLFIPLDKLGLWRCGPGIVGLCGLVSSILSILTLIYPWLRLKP
# Sequence of UniProt P49642 (P49642 whole entry, looked up): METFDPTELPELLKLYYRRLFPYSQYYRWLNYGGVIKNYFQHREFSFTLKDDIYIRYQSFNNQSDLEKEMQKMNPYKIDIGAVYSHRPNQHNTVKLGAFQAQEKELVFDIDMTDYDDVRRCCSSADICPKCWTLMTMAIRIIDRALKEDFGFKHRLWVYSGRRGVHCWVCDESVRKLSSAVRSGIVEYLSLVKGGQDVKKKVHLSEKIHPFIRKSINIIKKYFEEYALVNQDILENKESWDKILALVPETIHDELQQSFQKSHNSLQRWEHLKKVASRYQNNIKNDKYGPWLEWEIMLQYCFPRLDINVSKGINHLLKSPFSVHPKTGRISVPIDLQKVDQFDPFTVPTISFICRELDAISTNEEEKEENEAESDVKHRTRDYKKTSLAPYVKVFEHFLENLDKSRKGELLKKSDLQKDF
# Sequence of UniProt Q13362 (Q13362 whole entry, looked up): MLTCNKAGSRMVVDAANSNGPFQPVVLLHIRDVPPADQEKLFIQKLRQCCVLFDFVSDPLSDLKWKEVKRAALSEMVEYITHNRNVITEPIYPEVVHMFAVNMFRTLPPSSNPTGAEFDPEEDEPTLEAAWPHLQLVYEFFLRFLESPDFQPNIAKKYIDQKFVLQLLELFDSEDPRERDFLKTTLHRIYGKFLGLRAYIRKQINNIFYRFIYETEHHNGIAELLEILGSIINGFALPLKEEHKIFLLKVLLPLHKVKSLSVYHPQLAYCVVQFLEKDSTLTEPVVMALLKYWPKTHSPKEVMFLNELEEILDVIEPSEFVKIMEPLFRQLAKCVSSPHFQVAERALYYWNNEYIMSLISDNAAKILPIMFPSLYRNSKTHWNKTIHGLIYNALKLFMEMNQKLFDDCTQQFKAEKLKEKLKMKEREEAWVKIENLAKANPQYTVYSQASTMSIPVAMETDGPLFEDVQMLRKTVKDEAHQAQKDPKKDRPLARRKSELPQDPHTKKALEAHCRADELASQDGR
# Sequence of UniProt P46019 (P46019 whole entry, looked up): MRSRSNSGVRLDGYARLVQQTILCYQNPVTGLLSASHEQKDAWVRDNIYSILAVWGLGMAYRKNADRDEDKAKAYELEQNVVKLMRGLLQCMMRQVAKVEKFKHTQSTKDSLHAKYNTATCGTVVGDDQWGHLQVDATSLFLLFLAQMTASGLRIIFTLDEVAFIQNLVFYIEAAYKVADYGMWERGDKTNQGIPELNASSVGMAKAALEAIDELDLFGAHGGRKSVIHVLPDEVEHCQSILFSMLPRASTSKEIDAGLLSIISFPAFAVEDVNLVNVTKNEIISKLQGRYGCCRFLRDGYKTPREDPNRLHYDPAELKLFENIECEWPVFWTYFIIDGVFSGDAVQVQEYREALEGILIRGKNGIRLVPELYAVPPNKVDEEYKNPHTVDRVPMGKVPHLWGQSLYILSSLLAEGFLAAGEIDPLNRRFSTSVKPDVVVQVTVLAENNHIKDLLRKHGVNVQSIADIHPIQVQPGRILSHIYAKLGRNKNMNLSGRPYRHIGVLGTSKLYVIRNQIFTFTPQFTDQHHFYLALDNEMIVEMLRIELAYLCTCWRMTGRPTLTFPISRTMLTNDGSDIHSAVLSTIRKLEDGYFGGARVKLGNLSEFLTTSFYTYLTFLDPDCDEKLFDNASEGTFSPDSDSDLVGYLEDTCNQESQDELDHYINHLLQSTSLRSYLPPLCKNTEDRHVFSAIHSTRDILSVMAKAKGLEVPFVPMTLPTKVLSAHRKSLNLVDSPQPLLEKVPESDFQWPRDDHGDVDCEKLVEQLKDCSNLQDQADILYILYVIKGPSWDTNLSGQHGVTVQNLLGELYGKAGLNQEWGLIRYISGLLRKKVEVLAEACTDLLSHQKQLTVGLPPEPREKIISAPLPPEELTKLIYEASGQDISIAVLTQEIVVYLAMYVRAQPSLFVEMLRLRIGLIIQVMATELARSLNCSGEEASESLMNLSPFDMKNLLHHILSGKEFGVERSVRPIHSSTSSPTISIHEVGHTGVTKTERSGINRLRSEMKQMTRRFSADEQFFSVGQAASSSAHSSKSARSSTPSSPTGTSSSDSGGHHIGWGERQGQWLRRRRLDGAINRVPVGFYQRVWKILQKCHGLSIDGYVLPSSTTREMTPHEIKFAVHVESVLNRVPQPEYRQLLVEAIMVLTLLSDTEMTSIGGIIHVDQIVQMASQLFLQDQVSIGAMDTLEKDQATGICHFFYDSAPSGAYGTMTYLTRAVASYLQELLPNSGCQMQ
row,Target,log2 fold change
1,POLR3D (UniProt P05423),-0.028 (inactive)
2,PRKCA (UniProt P17252),-0.029 (inactive)
3,POLR2C (UniProt P19387),-0.196 (inactive)
4,PRKD2 isoform 3 (UniProt Q9BZL6),0 (inactive)
5,PHKA2 (UniProt P46019),0.005 (inactive)
6,POLR2M (UniProt Q6EEV4),-0.056 (inactive)
7,PGGHG (UniProt Q32M88),0.083 (inactive)
8,PTPMT1 (UniProt Q8WUK0),-0.166 (inactive)
9,PEX11B (UniProt O96011),0.073 (inactive)
10,PDIK1L (UniProt Q8N165),-0.225 (inactive)
11,PCYT1B (UniProt Q9Y5K3),-0.03 (inactive)
12,PTP4A2 (UniProt Q12974),-0.023 (inactive)
13,PEF1 (UniProt Q9UBV8),-0.036 (inactive)
14,PISD (UniProt Q9UG56),0.045 (inactive)
15,PDE6D (UniProt O43924),0.025 (inactive)
16,PNPLA4 (UniProt P41247),0.131 (inactive)
17,PSMD7 (UniProt P51665),0.029 (inactive)

row,Target,log2 fold change
1,PBX2 (UniProt P40425),-0.065 (inactive)
2,PPP2R5C isoform 4 (UniProt Q13362),-0.065 (inactive)
3,PIP4P1 isoform 2 (UniProt Q86T03),0.095 (inactive)
4,QKI (UniProt Q96PU8),-0.084 (inactive)
5,PMVK (UniProt Q15126),0.29 (inactive)
6,PI4K2B (UniProt Q8TCG2),-0.069 (inactive)
7,PDE12 (UniProt Q6L8Q7),-0.008 (inactive)
8,POGZ (UniProt Q7Z3K3),-0.028 (inactive)
9,PLIN2 (UniProt Q99541),-0.059 (inactive)
10,PRKD3 (UniProt O94806),-0.213 (inactive)
11,PSMC4 (UniProt P43686),0.027 (inactive)
12,QRICH1 (UniProt Q2TAL8),-0.093 (inactive)
13,PSMC1 (UniProt P62191),0.043 (inactive)
14,PMPCA (UniProt Q10713),-0.053 (inactive)
15,PRIM1 (UniProt P49642),-0.056 (inactive)
16,PRKACB isoform 2 (UniProt P22694),-0.02 (inactive)
17,PTK2B (UniProt Q14289),-0.092 (inactive)

# Compound: Nc1ccccc1NC(=O)c1ccc(CNC(=O)OCc2cccnc2)cc1 [entinostat]
# Assay: as above
# How it was run: as §1
row,Target,log2 fold change
1,POLR3D (UniProt P05423),0.03 (inactive)
2,PRKCA (UniProt P17252),0.057 (inactive)
3,POLR2C (UniProt P19387),-0.031 (inactive)
4,PRKD2 isoform 3 (UniProt Q9BZL6),0.331 (inactive)
5,PHKA2 (UniProt P46019),0.13 (inactive)
6,POLR2M (UniProt Q6EEV4),-0.148 (inactive)
7,PGGHG (UniProt Q32M88),-0.033 (inactive)
8,PTPMT1 (UniProt Q8WUK0),0.073 (inactive)
9,PEX11B (UniProt O96011),0.047 (inactive)
10,PDIK1L (UniProt Q8N165),-0.094 (inactive)
11,PCYT1B (UniProt Q9Y5K3),0.043 (inactive)
12,PTP4A2 (UniProt Q12974),0.011 (inactive)
13,PEF1 (UniProt Q9UBV8),0.128 (inactive)
14,PHKA1 (UniProt P46020),-0.005 (inactive)
15,PISD (UniProt Q9UG56),-0.047 (inactive)
16,PDE6D (UniProt O43924),0.125 (inactive)
17,PNPLA4 (UniProt P41247),-0.093 (inactive)
18,PSMD7 (UniProt P51665),-0.049 (inactive)

row,Target,log2 fold change
1,PNN (UniProt Q9H307),0.021 (inactive)
2,PBX2 (UniProt P40425),0.058 (inactive)
3,PPP2R5C isoform 4 (UniProt Q13362),0.012 (inactive)
4,PIP4P1 isoform 2 (UniProt Q86T03),0.042 (inactive)
5,QKI (UniProt Q96PU8),0.006 (inactive)
6,PMVK (UniProt Q15126),-0.08 (inactive)
7,PI4K2B (UniProt Q8TCG2),0.066 (inactive)
8,PDE12 (UniProt Q6L8Q7),0.017 (inactive)
9,POGZ (UniProt Q7Z3K3),-0.031 (inactive)
10,PLIN2 (UniProt Q99541),0.077 (inactive)
11,PRKD3 (UniProt O94806),0.34 (inactive)
12,PSMC4 (UniProt P43686),-0.023 (inactive)
13,QRICH1 (UniProt Q2TAL8),0.168 (inactive)
14,PSMC1 (UniProt P62191),-0.013 (inactive)
15,PMPCA (UniProt Q10713),-0.018 (inactive)
16,PRIM1 (UniProt P49642),0.041 (inactive)
17,PRKACB isoform 2 (UniProt P22694),0.001 (inactive)
18,PTK2B (UniProt Q14289),0.128 (inactive)

# From the supplement of paper PMC10849652
